Results from PubChem BioAssay.
Unmarked numbers belong to inactive results. Activity calls are given as the source filed them. Rule as the data show it: active = inhibition above about 30%; inactive = the rest.

test system: transactivating tegument protein VP16 (Human herpesvirus 1), Gal4-VP16 luciferase reporter; test: VP16 transactivation inhibitors, counter-screen for SRC3 inhibitor project, cell-based, luminescence, high throughput (AID 588794); conditions: mammalian cells, VP16-driven luciferase reporter luminescence; at 3.6 µM; active compounds read high

Row | Compound | inhibition
1 | COc1cc(/C=C(/C(=O)c2cccs2)c2nc3ccccc3[nH]2)cc(OC)c1O | 12.1%
2 | CCCCCCCN1C2=NCCCN2c2ccccc21 | 21%
3 | C/C(=N\NC(=O)c1c(C)nc2ccccn12)c1ccc(O)cc1O | 55.2% (active)
4 | CCOc1ccc(N(CC)C(=O)Cc2c(C(=O)O)n(C)c3ccccc23)cc1 | 7.58%
5 | CCN(CC)S(=O)(=O)c1cc(NC(=O)C(C)OC(=O)c2[nH]c(C)c(C(C)=O)c2C)ccc1C (centres undefined) | 8.36%
6 | CCOc1ccc(N2C(=O)C(CC(=O)Nc3ccccc3)N(Cc3ccccn3)C2=S)cc1 (centres undefined) | 12.2%
7 | FC(F)(F)c1cccc(Nc2cc(-c3ccccc3)nc3ncnn23)c1 | -0.93%
8 | COc1ccc2c(O)c(-c3c(C)cc(C)cc3C)c(=O)[nH]c2c1 | -6.8%
9 | COc1ccc(/C=C/C(=O)C23CC4CC(CC(C4)C2)C3)cc1CN1CCOCC1 | 6.66%
10 | Cc1ccc(C(=O)NC2c3ccccc3-c3ccccc32)cc1 | 12.1%
11 | C#CCN(C[C@@H]1[C@@H](OC(=O)NCc2ccccc2F)[C@@H](OC(=O)NCc2ccccc2F)Cn2c(=O)ccc(=O)n21)S(=O)(=O)c1ccc(C)cc1 | 24.2%
12 | COC(=O)c1ccc2c(c1)C(C)(C)C(/C=C/c1ccc(O)cc1)=[N+]2C | 52.8% (active)
13 | CC(C)(C)c1cc(C(=O)N/N=C/c2ccccc2O)n(-c2ccccc2)n1 | 40.6% (active)
14 | COCC(C)n1c(SCC(=O)NC(=O)Cc2ccccc2)nc2ccccc2c1=O (centres undefined) | -4.14%
15 | CC(C)(CC(=O)O)CC(=O)Nc1cc(C(F)(F)F)cc(C(F)(F)F)c1 | -7.34%
16 | COc1ccc(C(C)=O)cc1CSc1nnc(Nc2ccccc2)s1 | 19.3%
17 | CCOC(=O)c1c(C)sc2c1N(C(=O)CCl)c1cc(Cl)ccc1S2 | 1.53%
18 | Cc1ccc(CNC(=O)CCc2ccc(S(=O)(=O)NC3CCCCC3)cc2)cc1 | 0.04%
19 | COc1ccc(-c2nc3c(c(SCC(=O)N4CCOCC4)n2)Cc2c(CO)cnc(C)c2O3)cc1 | -10.4%
20 | CC(C)(C)c1csc(Sc2ccc([N+](=O)[O-])cn2)n1 | -8.39%

Row | Compound | inhibition
21 | CCOCc1c(C(=O)NC2=Nc3ccccc3NC(CC)=C2C(=O)OCC)oc2ccccc12 | -11.3%
22 | O=C(Nc1ccc(S(=O)(=O)Nc2ccc(F)cc2)cc1)c1ccc(CN2CCOCC2)cc1 | 38.6% (active)
23 | O=C(C1CCC1)N1CCN(c2ccnc3cc(Cl)ccc23)CC1 | 6.97%
24 | Cc1cccc(C)c1-n1c(C)cc(/C=N\NC(=O)CC(=O)NC2CCCCC2)c1C | -15.1%
25 | O=C(NCc1ccccc1)c1c(Cl)nc(Cl)c(Cl)c1Cl | 21.9%
26 | O=C(COc1ccccc1[N+](=O)[O-])Nc1ccc(N2CCN(C(=O)c3cccs3)CC2)cc1 | 7.15%
27 | CCCC(=O)NC(NC(=S)Nc1ccc(N=Nc2ccccc2)cc1)C(Cl)(Cl)Cl (centres undefined) | 18.1%
28 | Cc1ccc(NC(=O)C2CCN(c3ncnc4c3nc3n4CCCCC3)CC2)cc1Cl | -3.54%
29 | CC(C)NC(=O)N(C)C[C@H]1Oc2ccc(NS(=O)(=O)c3ccc(Cl)cc3)cc2CC(=O)N([C@@H](C)CO)C[C@@H]1C | -1.86%
30 | Cc1ccc(OCC(O)CN2CCN(CC(O)COC(C)C)CC2)c(C(C)(C)C)c1 (centres undefined) | 13.2%
31 | Cc1ccc(F)cc1NC(=O)C1CCN(c2cnccn2)CC1 | -3.26%
32 | NC(=S)N/N=C1\CCOc2ccc(Cl)cc21 | 9.88%
33 | C#CCOCCOCCOCCNc1nc(N2CCN(C(=O)Cn3cc(CCCN=C(N)N)nn3)CC2)nc(N2CCN(C(=O)[C@H](C)n3cc(CCCN=C(N)N)nn3)CC2)n1 | 0.02%
34 | COc1cc2c(ccc3cc(OC)c(OC)c(O)c32)cc1O | -4.29%
35 | COc1ccc(N2CC(C(=O)N/N=C/c3ccccc3)CC2=O)cc1 (centres undefined) | -0.56%
36 | O=C(CNc1cccc([N+](=O)[O-])c1)N/N=C/c1ccc([N+](=O)[O-])o1 | 14.3%
37 | Cc1nc2ccccn2c1-c1ccnn1S(=O)(=O)c1ccc(F)cc1 | 12.3%
38 | CCCNc1nc(OC(C(F)(F)F)C(F)(F)F)nc(OC(C(F)(F)F)C(F)(F)F)n1 | -8.01%
39 | Cc1c(Cl)cccc1NC(=O)CCC(=O)N/N=C/c1ccc[nH]1 | 14.5%
